According to PubChem BioAssay AID2556 (The Scripps Research Institute Molecular Screening Center, 2010):
Unmarked numbers belong to inactive results. Active and inactive are the calls of the source. The rule behind the calls is not given here.

Assay: xanthine oxidase inhibitors, late-stage follow-up, counter-screen for NOX1 inhibitor project, biochemical (AID 2556)
Details: xanthine oxidase superoxide assay

Row | Structure (SMILES) | IC50
1 | c1ccc2c(c1)Nc1nc3ccccc3nc1N2 | 3.5 µM (active)
2 | CN(C)c1ccc(NC(=O)Nc2ccc(OCc3ccccc3)cc2)cc1 | 2 µM (active)
3 | O=C(Oc1ccccc1N1CCCCC1)c1sc2ccccc2c1Cl | 11.1 µM
4 | FC(F)(F)c1ccc2c(c1)Nc1ccccc1S2 | 20.7 µM
5 | Cc1cc(Cl)ccc1NC(=S)NNC(=S)Nc1ccc(F)cc1 | 11 µM
6 | COc1cc(-c2nc(-c3ccccc3)c(-c3ccccc3)[nH]2)ccc1O | 11.2 µM
